Assay results as given in PubChem BioAssay (NCATS).
“And” between values parts separate entries of the source, which are not always exact repeats. Equal entries are not always repeated. Records with an inconclusive call do not appear. The source made the active and inactive calls. Unless noted, calls come from the whole dose curve; as a rule, active = well fitted inhibition curve with a large enough effect; inconclusive = small, poorly fitted or top-dose-only effect; inactive = flat fitted curve, though single readings scatter.

How the values were obtained:
[1] = molecular target: Ubiquitin carboxyl-terminal hydrolase 1 (Homo sapiens) (UniProt O94782); assay: Inhibitors of USP1/UAF1: Pilot qHTS (AID 504865); conditions: purified USP1/UAF1, Ub-rhodamine cleavage fluorescence; series mostly up to 114 µM; note: nearly all actives have a fitted effect of over 35% in size; note: potency is the fitted concentration of half-maximal effect
Sequence of Ubiquitin carboxyl-terminal hydrolase 1 (Homo sapiens) (O94782 whole entry, looked up): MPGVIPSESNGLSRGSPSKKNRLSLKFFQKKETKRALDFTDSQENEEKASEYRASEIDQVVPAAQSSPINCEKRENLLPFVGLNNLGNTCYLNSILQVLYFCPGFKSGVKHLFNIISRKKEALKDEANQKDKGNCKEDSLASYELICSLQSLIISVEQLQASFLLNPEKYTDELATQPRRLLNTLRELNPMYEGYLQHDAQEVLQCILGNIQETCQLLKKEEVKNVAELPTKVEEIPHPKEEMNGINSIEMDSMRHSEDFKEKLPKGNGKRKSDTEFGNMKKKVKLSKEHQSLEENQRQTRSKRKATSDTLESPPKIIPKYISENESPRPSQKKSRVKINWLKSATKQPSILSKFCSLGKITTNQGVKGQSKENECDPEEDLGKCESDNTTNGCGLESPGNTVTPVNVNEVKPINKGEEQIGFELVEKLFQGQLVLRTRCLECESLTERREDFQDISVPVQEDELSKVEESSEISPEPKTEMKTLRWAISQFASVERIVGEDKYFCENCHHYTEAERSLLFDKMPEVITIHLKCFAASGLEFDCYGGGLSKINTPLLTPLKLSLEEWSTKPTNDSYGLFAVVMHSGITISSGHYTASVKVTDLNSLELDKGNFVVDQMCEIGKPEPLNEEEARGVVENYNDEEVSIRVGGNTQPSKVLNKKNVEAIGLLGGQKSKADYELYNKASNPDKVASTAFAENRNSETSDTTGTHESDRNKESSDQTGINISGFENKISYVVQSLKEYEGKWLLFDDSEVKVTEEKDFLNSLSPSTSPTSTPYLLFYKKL
Procedure, shortened: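 Enzyme-free wells gave the negative control, while test wells held 1nM USP1/UAF1 preincubated with compound for 15 min at room temperature. Ub-Rho at 150nM final started the reaction, and fluorescence at 480/540 nm was recorded kinetically.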

[2] = molecular target: Bile acid receptor (Homo sapiens) (UniProt Q96RI1); assay: qHTS assay for small molecule antagonists of farnesoid X receptor signaling (AID 588526; calls by dose curve; note: % is set by controls: 0 for no effect and ±100 for the full control effect); conditions: HEK293T FXR-UAS-bla, beta-lactamase ratio, antagonist mode; series mostly up to 76.7 µM
Sequence of Bile acid receptor (Homo sapiens) (Q96RI1 whole entry, looked up): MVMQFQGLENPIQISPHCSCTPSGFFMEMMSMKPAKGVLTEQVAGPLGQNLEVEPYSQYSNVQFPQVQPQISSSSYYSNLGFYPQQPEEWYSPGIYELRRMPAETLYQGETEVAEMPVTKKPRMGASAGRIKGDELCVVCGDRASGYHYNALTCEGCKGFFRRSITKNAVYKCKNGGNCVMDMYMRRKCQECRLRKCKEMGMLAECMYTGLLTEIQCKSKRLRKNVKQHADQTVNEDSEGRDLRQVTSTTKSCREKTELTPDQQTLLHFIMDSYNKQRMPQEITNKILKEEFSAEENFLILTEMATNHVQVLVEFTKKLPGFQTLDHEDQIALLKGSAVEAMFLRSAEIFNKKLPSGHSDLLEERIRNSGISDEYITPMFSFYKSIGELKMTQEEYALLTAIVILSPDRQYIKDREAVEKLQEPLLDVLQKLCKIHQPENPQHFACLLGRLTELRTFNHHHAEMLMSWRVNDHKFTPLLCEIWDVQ
Procedure, shortened: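 Beta-lactamase reporter antagonist mode: HEK293T FXR-UAS-bla cells, titrated compound, CDCA stimulation, 16 h 37 C, CCF4 dye 2 h RT. Data normalized to CDCA 50 uM and DMSO; Hill-fit IC50.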

[3] = molecular target: Glucocorticoid receptor (Homo sapiens) (UniProt P04150); assay: qHTS assay for small molecule agonists of glucocorticoid receptor signaling (AID 588532; active = well fitted curve in the direction sought with a large enough effect in the signal ratio, with a control signal flat; the % refers to the signal ratio;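 note: 100% = dexamethasone at 0.1 µM and 0% = DMSO only wells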); conditions: HeLa MMTV-bla, beta-lactamase ratio, agonist, 18 h; stronger effect = higher value; percent of dexamethasone control, DMSO zero
Sequence of Glucocorticoid receptor (Homo sapiens) (P04150 whole entry, looked up): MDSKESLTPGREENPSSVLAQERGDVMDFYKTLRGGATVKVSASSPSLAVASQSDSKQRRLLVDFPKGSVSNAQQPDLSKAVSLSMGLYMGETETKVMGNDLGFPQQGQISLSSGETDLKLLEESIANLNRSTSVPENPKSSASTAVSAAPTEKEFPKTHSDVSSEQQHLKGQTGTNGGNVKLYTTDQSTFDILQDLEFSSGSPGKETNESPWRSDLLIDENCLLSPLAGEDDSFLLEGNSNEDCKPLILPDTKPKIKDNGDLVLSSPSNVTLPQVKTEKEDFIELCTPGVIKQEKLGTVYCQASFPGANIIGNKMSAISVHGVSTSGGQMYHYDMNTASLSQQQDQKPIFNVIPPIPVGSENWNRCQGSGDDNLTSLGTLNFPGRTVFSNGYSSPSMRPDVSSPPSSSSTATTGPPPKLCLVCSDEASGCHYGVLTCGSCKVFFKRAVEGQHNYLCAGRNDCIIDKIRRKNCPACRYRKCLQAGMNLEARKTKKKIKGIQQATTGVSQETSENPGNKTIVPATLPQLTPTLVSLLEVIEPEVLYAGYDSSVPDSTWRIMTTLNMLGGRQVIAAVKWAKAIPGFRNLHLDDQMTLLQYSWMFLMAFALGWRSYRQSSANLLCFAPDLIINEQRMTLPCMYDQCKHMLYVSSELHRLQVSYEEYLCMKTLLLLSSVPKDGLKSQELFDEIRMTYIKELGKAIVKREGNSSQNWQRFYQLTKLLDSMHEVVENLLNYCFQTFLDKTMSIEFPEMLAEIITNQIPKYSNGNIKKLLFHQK
Procedure, shortened: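 Agonist-mode qHTS: GRE-driven beta-lactamase in HeLa cells exposed 18 h to titrated compounds (up to 92 uM), then CCF4 ratio read after 2 h at RT; Hill-fitted EC50, efficacy relative to 0.1 uM dexamethasone.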

[4] = molecular target: Glucocorticoid receptor (Homo sapiens) (UniProt P04150); assay: qHTS assay for small molecule antagonists of glucocorticoid receptor signaling (AID 588533; active = well fitted inhibition curve with a large enough effect in the signal ratio, with a control signal flat, not every such curve was filed as active; the % refers to the signal ratio;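 note: cells stimulated with 2 nM dexamethasone as agonist; % is set by controls: 0 for no effect and ±100 for the full control effect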); conditions: HeLa MMTV-bla, GRE beta-lactamase ratio, antagonist mode, 18 h; series mostly up to 76.8 µM
Procedure, shortened: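 Antagonist-mode qHTS: compound titrations added to GRE-bla HeLa cells, then dexamethasone 2 nM final; 18 h, 37 C. CCF4 FRET fluorescence normalized to dexamethasone and DMSO; IC50 from Hill fit.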

[5] = qHTS assay for small molecule antagonists of peroxisome proliferator-activated receptor delta signaling (AID 588535; active = well fitted inhibition curve with a large enough effect in the signal ratio, with a control signal flat, not every such curve was filed as active; the % refers to the signal ratio;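 for max response: cells co-treated with a PPAR-delta agonist as stimulator during compound exposure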); conditions: HEK293T PPARd-UAS-bla, beta-lactamase FRET ratio, 18 h; 460 nm channel
Procedure, shortened: (§1)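 Cell-based beta-lactamase assay in antagonist mode: 4000 HEK293T PPAR-delta-UAS-bla cells per well, 5 hr preincubation then 18 hr compound incubation at 37 C. IC50 obtained by Hill equation fitting.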

[6] = molecular target: Peroxisome proliferator-activated receptor delta (Homo sapiens) (UniProt Q03181); assay: as above; conditions: HEK293T PPARd-UAS-bla, beta-lactamase FRET ratio, 18 h; series mostly up to 76.7 µM
Sequence of Peroxisome proliferator-activated receptor delta (Homo sapiens) (Q03181 whole entry, looked up): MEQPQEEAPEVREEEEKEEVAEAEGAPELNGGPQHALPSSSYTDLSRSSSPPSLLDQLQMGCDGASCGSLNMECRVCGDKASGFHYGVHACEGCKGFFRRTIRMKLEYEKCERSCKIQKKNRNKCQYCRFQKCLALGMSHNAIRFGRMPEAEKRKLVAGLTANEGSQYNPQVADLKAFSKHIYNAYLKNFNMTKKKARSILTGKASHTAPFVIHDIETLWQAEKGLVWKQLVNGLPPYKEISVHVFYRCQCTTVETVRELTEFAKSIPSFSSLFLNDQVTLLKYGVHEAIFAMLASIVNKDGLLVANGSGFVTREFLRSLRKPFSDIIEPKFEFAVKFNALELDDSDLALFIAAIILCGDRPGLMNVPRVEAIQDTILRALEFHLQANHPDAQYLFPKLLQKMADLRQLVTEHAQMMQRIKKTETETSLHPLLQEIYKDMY
Procedure, shortened: as §1

[7] = molecular target: Peroxisome proliferator-activated receptor gamma (Homo sapiens) (UniProt P37231); assay: qHTS assay for small molecule agonists of peroxisome proliferator-activated receptor gamma signaling (AID 588536; active = well fitted curve in the direction sought with a large enough effect in the signal ratio, with a control signal flat, not every such curve was filed as active; the % refers to the signal ratio;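 note: 0% = DMSO basal wells and 100% = rosiglitazone at 2 µM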); conditions: HEK293 PPARg-UAS-bla, beta-lactamase ratio, 16 h, percent of rosiglitazone response, DMSO as zero; series mostly up to 76.7 µM
Sequence of Peroxisome proliferator-activated receptor gamma (Homo sapiens) (P37231 whole entry, looked up): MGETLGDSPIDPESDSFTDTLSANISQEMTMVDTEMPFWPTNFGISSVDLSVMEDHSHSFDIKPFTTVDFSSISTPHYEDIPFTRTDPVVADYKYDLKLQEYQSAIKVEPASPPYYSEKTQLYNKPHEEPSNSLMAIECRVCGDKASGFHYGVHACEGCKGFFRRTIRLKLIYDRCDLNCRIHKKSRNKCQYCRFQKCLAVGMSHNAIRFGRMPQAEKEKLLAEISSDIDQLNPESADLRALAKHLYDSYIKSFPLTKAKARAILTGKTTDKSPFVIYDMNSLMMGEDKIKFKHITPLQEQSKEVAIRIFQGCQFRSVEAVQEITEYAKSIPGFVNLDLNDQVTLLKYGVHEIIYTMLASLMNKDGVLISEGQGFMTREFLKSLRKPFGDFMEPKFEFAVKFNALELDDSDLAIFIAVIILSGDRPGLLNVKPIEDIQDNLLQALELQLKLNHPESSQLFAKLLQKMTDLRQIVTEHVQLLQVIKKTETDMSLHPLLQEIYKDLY
Procedure, shortened: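 GeneBLAzer PPAR-gamma-UAS-bla HEK293 cells in 1% charcoal/dextran-treated FBS medium were treated 16 h at 37 C with compounds. Beta-lactamase activity was read by CCF4 ratio (460/530 nm). Response was normalized to 2 uM rosiglitazone (100%) and DMSO, then Hill-fitted for EC50 and efficacy.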

[8] = molecular target: Peroxisome proliferator-activated receptor gamma (Homo sapiens) (UniProt P37231); assay: qHTS assay for small molecule antagonists of peroxisome proliferator-activated receptor gamma signaling (AID 588537; active = well fitted inhibition curve with a large enough effect in the signal ratio, with a control signal flat, not every such curve was filed as active; the % refers to the signal ratio;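 note: reporter cells co-stimulated with 50 nM rosiglitazone agonist during compound treatment; % of control where 0% means no effect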); conditions: HEK293 PPARg-UAS-bla, beta-lactamase ratio, antagonist mode; series mostly up to 76.8 µM
Procedure, shortened: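 Inhibitors of agonist-stimulated UAS-bla reporter activity were sought in HEK293 cells; rosiglitazone (50 nM) defined full signal and DMSO baseline. Curves fitted to Hill model gave IC50 and efficacy.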

[9] = molecular target: DNA dC->dU-editing enzyme APOBEC-3G (Homo sapiens) (UniProt Q9HC16); assay: qHTS for inhibitors of Vif-A3G interactions: Validation (AID 588379); conditions: Vif-A3G protein interaction assay; series mostly up to 46.1 µM; note: 0% is about no effect
Sequence of DNA dC->dU-editing enzyme APOBEC-3G (Homo sapiens) (Q9HC16 whole entry, looked up): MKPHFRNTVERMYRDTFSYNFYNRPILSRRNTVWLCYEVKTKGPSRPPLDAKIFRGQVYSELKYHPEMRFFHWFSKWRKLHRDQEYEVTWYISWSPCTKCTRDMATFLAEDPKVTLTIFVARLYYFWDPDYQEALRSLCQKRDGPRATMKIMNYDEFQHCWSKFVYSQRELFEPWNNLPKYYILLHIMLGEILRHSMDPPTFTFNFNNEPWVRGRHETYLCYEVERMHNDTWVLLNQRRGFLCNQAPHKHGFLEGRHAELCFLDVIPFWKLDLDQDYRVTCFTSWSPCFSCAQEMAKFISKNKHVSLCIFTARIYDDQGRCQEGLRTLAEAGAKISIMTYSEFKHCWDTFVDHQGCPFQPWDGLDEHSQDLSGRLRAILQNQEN
Procedure, shortened: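 HeLa cells stably expressing Vif and A3G-eYFP, 700 cells/well, incubated overnight at 37 deg C, then exposed to compound overnight at 37 deg C. Inhibition of Vif-mediated degradation read as increased yellow fluorescence (Ex 488/Em 500-530) by laser-scanning cytometry.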

[10] = molecular target: Estrogen receptor (Homo sapiens) (UniProt P03372); assay: qHTS assay for small molecule antagonists of estrogen receptor alpha signaling (AID 588513; active = well fitted curve in the direction sought with a large enough effect in the signal ratio, with a control signal flat, not every such curve was filed as active; the % refers to the signal ratio; note: % is set by controls: 0 for no effect and ±100 for the full control effect); conditions: ER-alpha-UAS-bla HEK293, beta-lactamase ratio, antagonist mode; series mostly up to 76.9 µM
Sequence of Estrogen receptor (Homo sapiens) (P03372 whole entry, looked up): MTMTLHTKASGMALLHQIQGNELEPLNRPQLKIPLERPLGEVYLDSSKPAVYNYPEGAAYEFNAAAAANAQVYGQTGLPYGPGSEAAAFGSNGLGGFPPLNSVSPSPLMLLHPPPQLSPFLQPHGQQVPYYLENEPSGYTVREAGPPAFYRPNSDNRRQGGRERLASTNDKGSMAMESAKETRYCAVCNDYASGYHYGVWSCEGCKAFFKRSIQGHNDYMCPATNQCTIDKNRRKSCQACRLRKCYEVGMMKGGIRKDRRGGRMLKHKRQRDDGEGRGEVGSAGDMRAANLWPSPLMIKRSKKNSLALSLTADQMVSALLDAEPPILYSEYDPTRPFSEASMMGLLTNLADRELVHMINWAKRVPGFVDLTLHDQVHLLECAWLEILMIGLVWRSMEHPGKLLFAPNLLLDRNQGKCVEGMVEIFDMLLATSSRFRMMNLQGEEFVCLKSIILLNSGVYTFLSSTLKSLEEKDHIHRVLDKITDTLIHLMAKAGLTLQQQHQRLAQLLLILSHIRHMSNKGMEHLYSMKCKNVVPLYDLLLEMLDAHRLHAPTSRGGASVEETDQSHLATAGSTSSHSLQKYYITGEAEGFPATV
Procedure, shortened: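 Antagonist-mode qHTS in ER-alpha-UAS-bla HEK 293 cells: compound titration, 0.5nM estradiol for 18 h, CCF4 fluorescence, Hill-derived IC50.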

[11] = molecular target: Androgen receptor (Homo sapiens) (UniProt P10275); assay: qHTS assay for small molecule agonists of androgen receptor signaling (AID 588515; active = well fitted curve in the direction sought with a large enough effect in the signal ratio, with a control signal flat; the % refers to the signal ratio; note: % is set by controls: 0 for no effect and ±100 for the full control effect); conditions: AR-UAS-bla HEK293, beta-lactamase ratio, agonist 16 h; stronger effect = higher value
Sequence of Androgen receptor (Homo sapiens) (P10275 whole entry, looked up): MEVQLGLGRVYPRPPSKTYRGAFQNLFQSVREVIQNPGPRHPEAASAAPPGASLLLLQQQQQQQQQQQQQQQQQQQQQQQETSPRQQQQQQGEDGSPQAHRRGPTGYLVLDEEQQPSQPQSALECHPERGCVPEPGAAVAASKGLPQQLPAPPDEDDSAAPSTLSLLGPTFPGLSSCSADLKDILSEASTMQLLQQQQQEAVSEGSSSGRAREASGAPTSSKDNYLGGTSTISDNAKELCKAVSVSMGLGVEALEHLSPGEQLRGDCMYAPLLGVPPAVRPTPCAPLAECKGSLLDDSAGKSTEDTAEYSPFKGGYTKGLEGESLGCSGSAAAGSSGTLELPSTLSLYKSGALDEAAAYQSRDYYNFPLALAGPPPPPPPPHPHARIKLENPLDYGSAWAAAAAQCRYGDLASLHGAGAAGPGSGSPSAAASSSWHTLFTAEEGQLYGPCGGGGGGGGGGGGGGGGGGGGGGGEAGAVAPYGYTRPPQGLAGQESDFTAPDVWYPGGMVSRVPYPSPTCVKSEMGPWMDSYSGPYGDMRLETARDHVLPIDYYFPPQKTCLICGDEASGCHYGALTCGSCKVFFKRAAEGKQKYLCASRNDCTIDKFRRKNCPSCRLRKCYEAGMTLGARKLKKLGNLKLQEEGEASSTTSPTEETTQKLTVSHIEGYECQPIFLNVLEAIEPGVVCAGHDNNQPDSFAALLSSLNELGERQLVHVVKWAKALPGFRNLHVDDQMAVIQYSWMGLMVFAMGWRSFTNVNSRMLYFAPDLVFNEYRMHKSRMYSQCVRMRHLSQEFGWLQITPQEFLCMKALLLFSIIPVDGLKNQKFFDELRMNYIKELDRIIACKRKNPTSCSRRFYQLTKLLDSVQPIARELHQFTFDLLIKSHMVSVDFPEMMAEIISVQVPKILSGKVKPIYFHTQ
Procedure, shortened: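 EC50 and efficacy came from Hill fits of titrations (up to 92 uM) normalized to 30 nM R1881 as 100% and DMSO as 0%. Compound exposure was 16 h at 37 C on AR-UAS-bla HEK293 cells, with a 405/460/530 nm CCF4 fluorescence read.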

[12] = molecular target: Androgen receptor (Homo sapiens) (UniProt P10275); assay: qHTS assay for small molecule antagonists of androgen receptor signaling (AID 588516; active = well fitted curve in the direction sought with a large enough effect in the signal ratio, with a control signal flat, not every such curve was filed as active; the % refers to the signal ratio; note: % is set by controls: 0 for no effect and ±100 for the full control effect); conditions: AR-UAS-bla HEK293, beta-lactamase ratio, antagonist mode, 16 h; series mostly up to 76.8 µM
Procedure, shortened: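 Compounds tested in titration against 10 nM R1881 in AR-responsive bla reporter HEK 293 cells; CCF4 fluorescence (460/530 nm) after 16 h exposure gave IC50 and efficacy.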

IC(I)I
3.49% and 21.3%: max response [5]
inactive: Potency [1] | Potency [2] | activation [3] 16.8% and -7.64% | outcome [4] | outcome [6] | outcome [7] | outcome [8]

CC1=C(/C=C/C(C)=C/C=C/C(C)=C/CO)C(C)(C)CCC1
inactive: outcome [9] | outcome [10] | outcome [7]

O=C(O)CN(CCN(CC(=O)O)CC(=O)O)CC(=O)O
inactive: Potency [1] | outcome [7] | outcome [8]

CCCCCCCC/C=C\CCCCCCCC(=O)O
18% and 10.3%: max response [5]
active: Potency [1] 35.5 µM
inactive: outcome [10] | Potency [2] | activation [3] -2.91% and 1.43% | outcome [4] | outcome [6] | outcome [7]

CC1(C)C(C=C(Cl)Cl)C1C(=O)OCc1cccc(Oc2ccccc2)c1 (stereo not drawn)
inactive: Potency [1] | outcome [10] | activation [11] 4.68% [middle of 4 runs] | outcome [12] | outcome [4] | outcome [6]

Cc1cn([C@H]2C[C@H](O)[C@@H](CO)O2)c(=O)[nH]c1=O
inactive: Potency [1] | outcome [9]

CCCCC/C=C\C/C=C\CCCCCCCC(=O)O
inactive: outcome [10] | Potency [2] | outcome [6] | outcome [8]
53% and -23.8%: max response [5]

O=C(O)CC/C=C\CC[C@H]1[C@@H](N2CCCCC2)[C@@H](O)C[C@@H]1OCc1ccc(-c2ccccc2)cc1
inactive: Potency [1] | outcome [9]

CCOC(C)=O
-20.7%: max response [5]
inactive: Potency [1] | outcome [10] | activation [3] -2.25% | outcome [4] | outcome [6] | outcome [7] | outcome [8]

CO[C@H](C(=O)[C@@H](O)[C@@H](C)O)C1Cc2cc3cc(O[C@H]4C[C@@H](O[C@H]5C[C@@H](O)[C@H](O)[C@@H](C)O5)[C@@H](O)[C@@H](C)O4)c(C)c(O)c3c(O)c2C(=O)[C@H]1O[C@H]1C[C@@H](O[C@H]2C[C@@H](O[C@H]3C[C@](C)(O)[C@H](O)[C@@H](C)O3)[C@H](O)[C@@H](C)O2)[C@H](O)[C@@H](C)O1 (stereo partly drawn)
inactive: Potency [1]

O=C(COc1ccc(Cl)cc1)OCCNC12CC3CC(CC(C3)C1)C2
inactive: Potency [1]

CC(C)=O
-10.3%: max response [5]
inactive: outcome [10] | activation [11] 7.27% | outcome [12] | outcome [6] | outcome [7] | outcome [8]

CC1=CCC(C(C)(C)O)CC1 (stereo not drawn)
-21.9%: max response [5]
inactive: Potency [1] | outcome [10] | activation [11] 3.37% | outcome [12] | Potency [2] | outcome [6] | outcome [7] | outcome [8]
